Inhibition data for 61 compounds are collected here from PubChem BioAssay AID463187 (University of Pittsburgh Molecular Library Screening Center, 2010).

Where “and” joins values, the source holds several entries; their conditions need not be identical. Equal entries are not always repeated. About 1,500 (0.68%) of roughly 220,000 compounds were called active. Many of the other results were omitted from the sample, so actives are more common in it than they were. Values without a mark were called inactive.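 The calls were made as follows: active = Hck-Nef kinase inhibition above about 50% (limit read from the data); inactive = inhibition below that limit.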

The test deals with Tyrosine-protein kinase HCK (Homo sapiens) (UniProt P08631). Put plainly: Hck:Nef complex kinase activity blockers – biochemical, Z-Lyte FRET, 384-well, Hck-YEEI, primary screen (AID 463187).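 Also: 0% = DMSO with Hck plus Nef and 100% = Hck alone without Nef.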 The following applies: Recombinant Hck-YEEI plus Nef, Z-Lyte FRET kinase assay; at 20 µM; hits give high values.
Chain of Tyrosine-protein kinase HCK (Homo sapiens) (P08631 whole entry, looked up): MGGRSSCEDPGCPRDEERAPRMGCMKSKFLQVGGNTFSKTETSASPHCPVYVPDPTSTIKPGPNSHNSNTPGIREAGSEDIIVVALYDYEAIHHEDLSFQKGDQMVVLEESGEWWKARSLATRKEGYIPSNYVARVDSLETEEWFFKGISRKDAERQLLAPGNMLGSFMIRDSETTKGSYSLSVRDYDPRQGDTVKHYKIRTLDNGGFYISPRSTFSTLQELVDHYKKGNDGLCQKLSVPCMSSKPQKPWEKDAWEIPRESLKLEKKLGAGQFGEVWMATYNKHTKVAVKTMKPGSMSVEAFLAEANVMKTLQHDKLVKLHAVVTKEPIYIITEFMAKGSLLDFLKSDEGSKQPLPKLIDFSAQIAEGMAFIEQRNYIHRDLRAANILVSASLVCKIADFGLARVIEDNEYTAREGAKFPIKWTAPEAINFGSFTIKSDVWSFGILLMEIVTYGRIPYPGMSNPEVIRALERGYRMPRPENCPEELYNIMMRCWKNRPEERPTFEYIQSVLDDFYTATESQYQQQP
As to `O=C(/C=C/c1ccc(F)cc1)Nc1cccc(S(=O)(=O)Nc2cccc(C(F)(F)F)c2)c1`, the inhibition was 2.87%. The result for `CCOc1cccc(/C=N/N2C(=O)CSC2=S)c1O` reads -22.8%; that for `CCOC(=O)COc1cc(O)c2c(=O)cc(-c3ccccc3)oc2c1`, 20.1%.

Consider `Cc1ccc(-c2nn(-c3ccccc3)cc2/C=C/C(=O)Nc2cccc(S(N)(=O)=O)c2)cc1`, for which the inhibition was 14.1%.

As for `N#Cc1c(-c2ccc(F)cc2)cc(C2CC2)nc1SCC(=O)c1cccs1`, the inhibition is 3.07%. The result for `C=C(C)COc1ccc(-c2n[nH]c(C)c2-c2ccccc2)c(O)c1` reads -0.0537%. In the case of `O=C(N/N=C/c1coc2ccccc2c1=O)c1cc2ccccc2o1`, the inhibition is 49.1%. The result for `Nc1ccc(-c2nnc(-c3ccc(-c4ccccc4)cc3)o2)cc1` reads 2.48%. `COc1cccc(CNC(=O)CCC2CCCN(C(=O)c3ccoc3C)C2)c1` (stereo unspecified): the inhibition is 1.1%. Turning to `CCOC(=O)c1ccc[n+](CC(=O)Nc2ccccc2OC(F)F)c1`, the inhibition was 3.79%. Then `CN(CC(=O)Nc1cccc(F)c1)CC(=O)Nc1cccc([N+](=O)[O-])c1`, with 64.6% (active); and `C/C=C/C(=O)Nc1nnc(C(C)C)s1`, with 6.42%. As to `COc1ccccc1C(=O)Nn1c(-c2cccs2)nc2ccccc2c1=O`, the inhibition was 2.4%.

Turning to `CC(C)(C)NC(=O)COC(=O)c1cc(Br)ccc1Cl`, the inhibition was -0.533%. The result for `Cc1c(NC(=O)/C=C/C(=O)O)cccc1[N+](=O)[O-]` reads 0.166%. Then `CC(=O)c1cccc(NC(=O)c2ccncc2)c1`, with -1.38%; and `Cc1cccc(-n2c(SCC(N)=O)nc3c(c2=O)C2(CCCCC2)Cc2ccccc2-3)c1`, with 6.81%; and `c1ccc(CSc2nnc(-c3ccco3)c(-c3ccco3)n2)cc1`, with 61.4% (active).

As to `Cc1cccn2c(=O)c3cc(C(=O)N4COCC4(C)C)n(C)c3nc12`, the inhibition was 11.2%.

Consider `Oc1c(Cl)cc(Cl)c(Cl)c1Cc1c(O)c(Cl)cc(Cl)c1Cl`, for which the inhibition was 58.4% (active). `Cc1cccc(-[n+]2c(-c3cccc(Br)c3)[nH]c3nc4ccccc4nc32)c1`: the inhibition is 50.4% (active). In the case of `O=C(COC(=O)c1ccccc1C(=O)N1CCN(c2ccccc2)CC1)NCc1ccccc1`, the inhibition is -5.15%.

For the compound `Cc1cccc(C)c1NC(=O)C1(C)c2cccc[n+]2CC(=O)N1Cc1cccs1` (stereo unspecified), the inhibition is 16.8%. In the case of `Cc1ccc(OCCCC(=O)NC(C)c2ccccc2)c(C)c1` (stereo unspecified), the inhibition is -1.04%. Turning to `CCOc1ccc(C2c3[nH]c4ccccc4c3CCN2Cc2cccn2-c2ncccn2)cc1` (stereo unspecified), the inhibition was 15.4%.

Take `CC(C)CNC(=O)/C=C/C(=O)O`: the inhibition is -8.82% and 22%. On to `Cc1c(C(=O)Nc2ccccc2Cl)oc2ccc(S(=O)(=O)N3CCC4(CC3)OCCO4)cc12`, for which the inhibition is 74.2% (active).

On to `COC(=O)CCCC1=CC2=CC(=O)C(C)(OC(=O)c3cccs3)C(=O)C2=CN1CC1CC1` (stereo unspecified), for which the inhibition is 10.7%.

Consider `Cc1cc(NC(=O)CN2C(=O)NC(CCc3ccccc3)C2=O)no1` (stereo unspecified), for which the inhibition is -23.9%.

As for `COc1cccc(CNC(=O)CCC2CCCN(Cc3ccc(OC(F)F)cc3)C2)c1` (stereo unspecified), the inhibition is 52.7% (active). As for `CC(=O)NC1C(OCc2ccccc2)OC(COC(C)=O)C(OC(C)=O)C1OC(C)=O` (stereo unspecified), the inhibition was 0.438%. In the case of `CCN(CC)c1ccc2cc(C(N)=O)/c(=N\NC(=O)c3ccncc3)oc2c1`, the inhibition is -3.77%. `CN(C)C(=S)Nc1ccc(Br)cc1Cl`: the inhibition is 14.6%. Regarding `COCCCn1c(-c2cccs2)nc2nc3ccccc3nc21`, the inhibition is 67.9% (active). `CCc1ccc(C(=O)CSc2nnc(C)c(=O)[nH]2)cc1`: the inhibition is 10.1%. Take `COc1ccc(C(=O)n2nc(-c3ccc(C)cc3)nc2N)cc1OC`: the inhibition is -1.4%. On to `c1ccc(-c2cc3c(NCC4COc5ccccc5O4)ncnc3s2)cc1` (stereo unspecified), for which the inhibition was 5.9%. Turning to `CC(C)Cc1nn2c(=O)cc(O)nc2s1`, the inhibition was 1.45%. Then `CCCC(=O)Nc1nc2ccc(NC(=O)c3c(F)c(F)c(OC)c(F)c3F)cc2s1`, with 13.4%. The result for `Cc1nnc(NC(=O)CSc2nc(C3CCCCC3)nc3ccccc23)s1` reads -0.612%. On to `CNc1ccc(SC#N)cc1`, for which the inhibition was 33.3%. The result for `NC(=O)Nc1ccccc1C(=O)NCCc1ccccc1` reads 1.58%.

`Cc1cccc(/C(N)=N/OC(=O)c2ccccc2Cl)c1`: the inhibition was 5.79%.

`O=C(COC(=O)c1ccccc1NC(=O)c1ccco1)Nc1ccc2c(c1)OC(F)(F)O2`: the inhibition was 5.95%.

For `Brc1ccc(C2=CC(c3ccco3)n3ncnc3N2)cc1` (stereo unspecified), the inhibition was -4.23%.

In the case of `CCc1ccc(NC(=O)N[C@H](C(=O)O)C(C)CC)cc1` (stereo partly specified), the inhibition is -2.07%. In the case of `COc1ccc(N=Cc2c(O)[nH]c3ccccc23)cc1OC`, the inhibition is 53% (active). With `Cc1cccc2cc(CN(C(=O)c3cccs3)c3ccccc3)c(=O)[nH]c12`, the inhibition is 3.68%.

Turning to `NC(=O)C[C@@H]1NC(=O)CNC(=O)c2cc([N+](=O)[O-])cc(I)c2NCCC(C(N)=O)NC1=O` (stereo partly specified), the inhibition was -7.95%. The result for `Cc1ccc(SC(CC(=O)c2ccc(C(C)(C)C)cc2)C(=O)O)cc1` (stereo unspecified) reads 73.6% (active); that for `COc1ccc2oc(=O)c(C(=O)O)cc2c1`, -0.521%. In the case of `CCC(CC)C(=O)Nc1ccc(S(=O)(=O)Nc2nccs2)cc1`, the inhibition is 15.9%. The result for `Cc1cccc(NS(=O)(=O)c2ccc(C)c(C(N)=O)c2)c1` reads -7.85%. Regarding `CC(=O)Nc1cc2ccc(OC(C)=O)cc2oc1=O`, the inhibition was 23.3%. Consider `CC(C)C[C@H](CO)Nc1nc(N(C)c2cccc(Cl)c2)c2ncn(C(C)C)c2n1`, for which the inhibition was 29.9%. For the compound `O=C(Cc1ccccc1)Nc1cccc(C(=O)N/N=C/c2ccco2)c1`, the inhibition is 54.9% (active). Consider `O=[N+]([O-])c1cccc(Nc2c3ccccc3nc3ccccc23)c1`, for which the inhibition was 64.5% (active). Consider `Cc1cc(C)c2nc(-c3cccnc3)cc(C(=O)Nc3ccc(S(=O)(=O)Nc4onc(C)c4C)cc3)c2c1`, for which the inhibition was 62.9% (active). Regarding `Cc1cc(OC(=O)c2ccccc2Cl)ccc1N1C(=O)CCC1=O`, the inhibition was 52.4% (active). Consider `Cc1ccc(C(=O)CS(C)(=O)=O)cc1`, for which the inhibition is 1.08%. Regarding `O=C(Nc1ccc(Cl)cc1)Nc1ccc(Oc2cccnc2)nc1`, the inhibition was -9.14%.
